Compound activity deposited in PubChem BioAssay by several laboratories.
PAX8 reporter: lowers PAX8-driven luciferase in RMG-I cells; RMG-I TPO-luciferase reporter, SteadyGlo, 24 h; inhibition, % at 12.6 µM; 360,000 compounds, 1.2% hits;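 active = mean replicate inhibition at least 60% with every replicate also reaching 60%; inconclusive = only one of the two criteria is met; inactive = mean below 60% and not all replicates reaching 60%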;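 note: luciferase light reporting Pax8 driven TPO promoter activity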
FXN GAA850 act: increases GAA850 frataxin promoter reporter activity; AID 540364; HEK293 lucGAA850 FXN promoter luciferase reporter, 24 h; percent of 10 µM SAHA response; activation, % at 6 µM; 360,000 compounds, 0.56% hits;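 active = activation above the average of all compounds screened plus 3 SD, cutoff fixed separately per campaign, cut at about 7.5% in these data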
EWS-Fli inh: inhibitors of EWS/Fli oncoprotein transcriptional activity; 350,000 compounds, 0.67% hits; AID 651661; inhibition, % at 12.6 µM; A673 NR0B1-luciferase reporter, viability-normalised;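 active = mean inhibition of at least 50% after viability correction, with every replicate also passing that limit; inconclusive = mean reaches 50% but only one of two replicates passes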;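 note: firefly luciferase signal divided by Alamar Blue viability fluorescence both relative to DMSO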
Env fusion inh: inhibitors of HIV Env-mediated cell fusion. HeLa-JRFL Env/CEM21 cell fusion, luciferase. inhibition, % at 12.3 µM. 360,000 compounds, 1.1% hits. AID 651610;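 active = mean replicate inhibition score of at least 50 and every replicate individually at or above 50; inconclusive = only one of the two criteria met; inactive = mean below 50 and not all replicates reaching 50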
CFTR F508del cor: correctors of CFTR F508del function in bronchial epithelial cells. CFBE cells, YFP halide quenching; stimulated with forskolin plus potentiator P3; % fluorescence drop versus neutral controls. activity (quench increase), % at 7.58 µM. 350,000 compounds, 0.36% hits. AID 720511;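 active = mean added fluorescence quench of at least 8% versus neutral control, with both replicates also reaching 8%; inconclusive = only one of the mean or replicate conditions met; inactive = mean below 8% and not both replicates reaching 8%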;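 note: cells transiently co-express mutant CFTR-F508del with the halide-sensitive YFP; corrector assay measuring rescue of mutant channel to the surface after 24 h compound exposure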
Each line names hits and unclear results; the compound was inactive in the other large screens; ! = not confirmed by another sample; [ ] = another dose, or the depositor's remark. Most compounds without a hit are left out; they make up all but 2.5% or so of the library.

COc1ccc(-c2csc(N(CCCN(C)C)C(=O)c3ccccc3F)n2)cc1	PAX8 reporter 63
CCOCCCNC(=O)/C(C#N)=C/c1ccc(-c2ccc(S(=O)(=O)N3CCOCC3)cc2)o1	none (no result: PAX8 reporter, EWS-Fli inh, Env fusion inh, CFTR F508del cor)
CCN(CC)C(=S)SCC(=O)c1ccccc1	none (no result: EWS-Fli inh, CFTR F508del cor)
Cc1n[nH]c(C)c1S(=O)(=O)N(CC(=O)Nc1ccc2c(c1)OCCO2)c1ccc(C(C)C)cc1	Env fusion inh 58.8
N#C[C@@H]1[C@H](c2ccccc2-c2ccccc2F)[C@H](CO)N1C(=O)C1CCOCC1	none (no result: FXN GAA850 act, Env fusion inh)
c1cc(-c2nnc3sc(C4CCCCC4)nn23)ccn1	Env fusion inh 63 (no result: PAX8 reporter, EWS-Fli inh, CFTR F508del cor)
Cc1cccc(S(=O)(=O)N2CCCCN3[C@H](CO)[C@H](c4ccc(C#C[C@H](C)O)cc4)[C@H]3C2)c1	PAX8 reporter 86.1 (no result: FXN GAA850 act, Env fusion inh)
Cn1c(=O)c2c(nc(Oc3ccc4ccccc4c3)n2C)n(C)c1=O	Env fusion inh 102 (no result: PAX8 reporter, EWS-Fli inh, CFTR F508del cor)
C[C@H]1CCCCO[C@H](CN(C)Cc2ccc3c(c2)OCO3)[C@@H](C)CN([C@@H](C)CO)C(=O)c2cc(NS(=O)(=O)c3ccc(Cl)cc3)ccc2O1	none (no result: FXN GAA850 act)
C[C@@H]1CN([C@H](C)CO)C(=O)c2cc(NC(=O)Nc3ccc(F)cc3)ccc2O[C@@H]1CN(C)C(=O)Nc1cccc2ccccc12	PAX8 reporter 70.3 (no result: FXN GAA850 act, Env fusion inh)
COc1ccc(C(=O)c2sc(Nc3ccccc3)c(C(=O)Nc3ccc(OC)c(OC)c3)c2N)cc1	none (no result: EWS-Fli inh, CFTR F508del cor)
CC(C)n1cc(/C=C/c2cc[n+](C)cc2)c2ccccc21	PAX8 reporter 83, Env fusion inh 72, CFTR F508del cor 9.2
O=C(C[C@H]1CC[C@@H](NC(=O)c2cccc(F)c2)[C@@H](CO)O1)Nc1nccs1	none (no result: FXN GAA850 act)
C/C=C/c1ccc([C@H]2[C@@H](CO)N(C(=O)CC)[C@H]2CN(C)S(C)(=O)=O)cc1	none (no result: FXN GAA850 act, Env fusion inh)
COc1ccc(CN(C)C[C@H]2OCCCC[C@H](C)Oc3ccc(NC(=O)Nc4ccc(C(F)(F)F)cc4)cc3C(=O)N([C@H](C)CO)C[C@H]2C)cc1	PAX8 reporter 102, EWS-Fli inh inconclusive, CFTR F508del cor 8.7 (no result: FXN GAA850 act)
CN(C)S(=O)(=O)c1ccc(N2CCCC2)c(C(=O)NC(c2ccccc2)c2ccccc2)c1	Env fusion inh inconclusive (no result: EWS-Fli inh, CFTR F508del cor)
COCCCn1c(-c2ccc(S(=O)(=O)N3CCOCC3)cc2)csc1=Nc1ccccc1	Env fusion inh 70.2 (no result: EWS-Fli inh, CFTR F508del cor)
Cc1cc(C(C)(C)CC(C)(C)C)ccc1OCCOCC[N+](C)(C)Cc1ccccc1	PAX8 reporter 72
COc1cccc(S(=O)(=O)N2C[C@@H](O)COC[C@H]3O[C@H](CC(=O)N4CCOCC4)CC[C@@H]32)c1	none (no result: FXN GAA850 act, Env fusion inh)
Cc1ccc(C)c(NC(=S)NC(NC(=O)/C=C/c2ccccc2)C(Cl)(Cl)Cl)c1 (stereo not drawn)	PAX8 reporter 68 (no result: EWS-Fli inh, CFTR F508del cor)
NC(=O)c1nsc(C(=O)N(c2ccc(F)cc2)C(C(=O)NCC2CCCO2)c2c[nH]c3ccccc23)c1N (stereo not drawn)	none
Clc1ccc(CN(CC2CCCO2)C(c2cccs2)c2nnnn2C2CCCC2)cc1 (stereo not drawn)	Env fusion inh 117 (no result: EWS-Fli inh, CFTR F508del cor)
N#C[C@@H]1[C@H](c2ccc(C#CC3CCCC3)cc2)[C@H](CO)N1C(=O)Nc1ccc(F)cc1	PAX8 reporter 85 (no result: FXN GAA850 act)
O=c1cnc2ccccc2n1CC1CCCCC1	CFTR F508del cor 8.6 (no result: PAX8 reporter, Env fusion inh)
C[C@H]1CN([C@@H](C)CO)C(=O)c2cc(NC(=O)c3ccncc3)ccc2O[C@@H]1CN(C)Cc1ccc(C(=O)Nc2ccccc2N)cc1	none (no result: PAX8 reporter, FXN GAA850 act, Env fusion inh)
CCc1nnc(NC(=O)[C@@H](NC(=O)c2cccc(S(=O)(=O)N(CC)CC)c2)C(C)C)s1	Env fusion inh 70.4 (no result: PAX8 reporter, EWS-Fli inh, CFTR F508del cor)
CC=Cc1ccc2n(c1=O)C[C@@H]1[C@@H](CO)[C@H](C(=O)NCc3cc(F)cc(F)c3)[C@H]2N1S(C)(=O)=O (mixture of isomers)	none (no result: PAX8 reporter, FXN GAA850 act, CFTR F508del cor)
Cc1ccc(-n2cc(-c3ccccc3)c3c(N4CCOCC4)ncnc32)cc1	CFTR F508del cor 8.2
CN(C)c1ccc2c(c1)[C@H]1C[C@H](CC(=O)NCc3ccc(Cl)cc3)O[C@@H](CO)[C@H]1O2	none (no result: FXN GAA850 act)
CC1CCc2c(sc(NC(=O)C3=COCCO3)c2C(N)=O)C1 (stereo not drawn)	none
O=C(Nc1cccc(S(=O)(=O)N2CCCCC2)c1)c1ccc([N+](=O)[O-])o1	PAX8 reporter 76
O=C(C[C@@H]1CC[C@@H]2[C@H](COC[C@@H](O)CN2S(=O)(=O)c2ccccc2)O1)Nc1ccc(-c2ccccc2)cc1	none (no result: FXN GAA850 act, Env fusion inh)
Cc1ccccc1Cn1nc(C)c(NC(=O)c2noc3c2CC(C(C)(C)C)CC3)c1C (stereo not drawn)	Env fusion inh 56.3 (no result: PAX8 reporter, EWS-Fli inh, CFTR F508del cor)
CCC(=O)N(C)C[C@H]1Oc2ncc(-c3ccccc3OC)cc2C(=O)N([C@@H](C)CO)C[C@@H]1C	none (no result: PAX8 reporter, FXN GAA850 act)
COc1cc([C@@H]2c3cc4c(cc3[C@H](O)[C@H]3COC(=O)[C@H]23)OCO4)cc(OC)c1OC	PAX8 reporter 95.2, EWS-Fli inh 71.8 (no result: Env fusion inh)
COc1cccc(-c2ccc3c(c2)[C@H]2[C@H](CCN2C(=O)NC2CCCCC2)[C@@H](CO)N3C)c1	PAX8 reporter 96 (no result: FXN GAA850 act)
C[C@@H]1CN([C@H](C)CO)C(=O)c2cc(C#C[C@@H](C)O)cnc2O[C@H]1CN(C)C(=O)Cc1ccccn1	none (no result: PAX8 reporter, FXN GAA850 act)
O=C(Nc1ccc(F)cc1)N[C@@H]1CC[C@@H](CC(=O)N2CCCCC2)O[C@H]1CO	none (no result: FXN GAA850 act)
C[C@]1(C(=O)NCc2cc(F)cc(C(F)(F)F)c2)C=C[C@@H](Cc2ccccc2)N1C(=O)c1ccccc1	Env fusion inh 56.2
COc1cc2c(c(OC)c1OC)-c1ccc(OC)c(=O)cc1[C@@H](NC(C)=O)CC2	PAX8 reporter 96, EWS-Fli inh 63
C[C@@H]1CN([C@H](C)CO)C(=O)c2cc(C#CCN(C)C)cnc2O[C@@H]1CN(C)Cc1cccc(C(=O)O)c1	none (no result: PAX8 reporter, FXN GAA850 act)
CC1=CC(C)(C)N(S(=O)(=O)c2ccc(C)cc2)c2cc(C)ccc21	none (no result: PAX8 reporter, EWS-Fli inh, Env fusion inh, CFTR F508del cor)
C[C@@H]1CN([C@@H](C)CO)C(=O)c2cc(NC(=O)CCC(F)(F)F)ccc2O[C@H]1CN(C)C	none (no result: FXN GAA850 act, Env fusion inh)
C[C@@H](NC(=O)C[C@@H]1C=C[C@@H](NC(=O)CN2CCOCC2)[C@@H](CO)O1)c1ccccc1	none (no result: FXN GAA850 act)
O=[N+]([O-])c1ccc(N/N=C/c2cccc(O)c2O)c(S(=O)(=O)N2CCOCC2)c1	none
O=C(C[C@@H]1CC[C@H]2[C@@H](COC[C@@H](O)CN2Cc2ccc(Oc3ccccc3)cc2)O1)N1CCc2ccccc2C1	PAX8 reporter 80 (no result: FXN GAA850 act)
COc1cc(SC)ccc1C(=O)Nc1nc2ccccc2[nH]1	PAX8 reporter 114, EWS-Fli inh 94, Env fusion inh 92
Cc1noc(C)c1COc1ccccc1C(=O)N1CCN(c2cccc(C(F)(F)F)c2)CC1	EWS-Fli inh 64 (no result: Env fusion inh)
O=C(NCc1cccc(Cl)c1)C1Cc2c(-c3cccc(F)c3)ccnc2O1 (stereo not drawn)	none
O=C(c1ccc2ccccc2c1)N1CCN(Cc2ccccc2)CC1	CFTR F508del cor 11
COc1cccc(S(=O)(=O)N(C)C[C@@H]2OCc3ccccc3-c3c(n(C)c4ccccc34)C(=O)N([C@@H](C)CO)C[C@H]2C)c1	none (no result: FXN GAA850 act)
O=C(O)/C=C/c1ccc(O)c(O)c1	none (no result: Env fusion inh)
O=C(C[C@H]1C=C[C@@H](NC(=O)Nc2ccccc2F)[C@H](CO)O1)NCc1ccc(-c2ccccc2)cc1	Env fusion inh 57[16.7 µM] (no result: FXN GAA850 act)
